Screens: PubChem, National Center for Advancing Translational Sciences (NCATS)
Hits are enriched below; roughly 9% of the tested compounds scored in any of these assays.
PLK1 PBD inh – qHTS for Inhibitors of PLK1-PDB (polo-like kinase 1 - polo-box domain): Primary Screen; Plk1 PBD binding of FITC phosphopeptide, fluorescence polarization; Potency, µM, without a hit: max response, negative = inhibition, actives largely listed as inhibitors; 360,000 tested, 2.8% active; AID 720504, 2013; further: series mostly up to about 57 µM; on the % scale 0 is the no-effect control and ±100 the full control effect; nearly all actives have a fitted effect of over 65% in size
Target sequence (P53350 whole entry, looked up, the tested form may be a part): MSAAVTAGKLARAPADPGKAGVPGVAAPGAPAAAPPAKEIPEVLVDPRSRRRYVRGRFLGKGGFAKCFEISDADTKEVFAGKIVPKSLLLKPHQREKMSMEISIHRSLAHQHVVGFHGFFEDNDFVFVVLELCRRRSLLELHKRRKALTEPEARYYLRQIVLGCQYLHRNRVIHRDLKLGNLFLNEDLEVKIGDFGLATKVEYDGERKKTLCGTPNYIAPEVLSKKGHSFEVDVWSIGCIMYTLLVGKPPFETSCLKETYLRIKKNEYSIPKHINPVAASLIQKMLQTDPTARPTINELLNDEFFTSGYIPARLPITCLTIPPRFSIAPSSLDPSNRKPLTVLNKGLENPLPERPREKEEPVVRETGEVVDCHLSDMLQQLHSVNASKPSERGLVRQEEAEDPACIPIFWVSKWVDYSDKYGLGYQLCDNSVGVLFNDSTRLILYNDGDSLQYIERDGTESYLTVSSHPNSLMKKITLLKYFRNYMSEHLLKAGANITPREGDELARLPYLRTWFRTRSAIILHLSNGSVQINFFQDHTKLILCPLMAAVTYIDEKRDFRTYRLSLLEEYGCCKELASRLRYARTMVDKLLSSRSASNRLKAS
BAZ2B inh – qHTS Assay for Inhibitors of BAZ2B. Bromodomain adjacent to zinc finger domain protein 2B (Homo sapiens), Q9UIF8. AlphaScreen BAZ2B-H3K14Ac peptide displacement. Potency, µM (top dose mostly 114 µM), for the others: at the highest dose activity change, negative = inhibition, hits mostly inhibitors. 360,000 tested, 4.4% active. AID 504333, 2011; further: on the % scale 0 is the no-effect control and ±100 the full control effect; nearly all actives have a fitted effect of over 60% in size
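Compounds, titrated to a top concentration of 110 uM, were incubated 30 min at room temperature with preformed BAZ2B/acetyl-K14 H3 peptide complex (50 nM each). Proximity signal was measured by AlphaScreen after 20 min with beads.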
G9a inh – qHTS Assay for Inhibitors of Histone Lysine Methyltransferase G9a; Histone-lysine N-methyltransferase EHMT2 (Homo sapiens), Q96KQ7; G9a H3K9 monomethylation, AlphaScreen, 2 h; Potency, µM (doses to about 102 µM), for the others: at the top dose activity, negative = inhibition, usual class: inhibitors; 350,000 tested, 8.8% active; AID 504332, 2011; further: on the % scale 0 is the no-effect control and ±100 the full control effect; nearly all actives have a fitted effect of over 75% in size
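Compounds were preincubated with 20 nM G9a for 15 min, after which biotinylated H3K9 peptide (500 nM) and SAM (20 uM) started a 2 h room-temperature reaction. Monomethylated product was quantified by antibody-based AlphaScreen chemiluminescence.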
HP1b chromo inh – HTS for Inhibitors of HP1-beta Chromodomain Interactions with Methylated Histone Tails; Potency, µM (series often up to 114 µM), for inactives: at the top dose activity change, negative = inhibition, most hits filed as inhibitors; AlphaScreen HP1-beta / biotin-H3K9me3 peptide binding; AID 540317, 2011; 390,000 tested, 0.56% active; further: nearly all actives have a fitted effect of over 70% in size
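HP1-beta protein (50 nM final) preincubated 30 min at room temperature with biotinylated H3(1-18)K9me3 peptide (50 nM) in PBS pH 7.4, 0.01% Tween-20, then compound added for 30 min. AlphaScreen streptavidin donor/nickel chelate acceptor beads (10 ug/mL final), 30 min dark, luminescence read.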
JMJD2A Tudor inh – qHTS Assay for Inhibitors of JMJD2A-Tudor Domain | 390,000 tested, 4.4% active | Lysine-specific demethylase 4A (Homo sapiens), O75164 | Potency, µM (top dose mostly 114 µM), without a hit: at the highest dose activity change, negative = inhibition, actives largely listed as inhibitors | AlphaScreen JMJD2A-Tudor / H3K4me3 peptide binding; further: on the % scale 0 is the no-effect control and ±100 the full control effect; nearly all actives have a fitted effect of over 50% in size
ALOX12 inh – Primary qHTS assay for inhibitors of human arachidonate 12S-lipoxygenase (ALOX12): Round 2; 580,000 tested, 1.1% active; Potency, µM (titrated, usually from 108 µM), without a hit: at the top dose activity change, negative = inhibition, actives largely listed as inhibitors; purified 12hLO, xylenol orange hydroperoxide absorbance; further: on the % scale 0 is the no-effect control and ±100 the full control effect
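Purified human 12hLO (150 nM final) in 25 mM Hepes, 0.01% Triton X-100, pH 7.0 was preincubated 15 min at room temperature with compound. Then 40 uM arachidonic acid was added, 30 min. Hydroperoxide was read by Fe-XO absorbance ratio 573/405 nm.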
Numbers without * were called inactive; u = inconclusive; x = not tested or not shown; [ ] = dose if it differs, or a comment. The call rests on the fitted dose curve; in most records, active means well fitted curve in the direction sought with a large enough effect; inconclusive means small, poorly fitted or top-dose-only effect, or another doubt; inactive means no such curve, though single readings can be large; an effect the other way counts as inactive or inconclusive. Potency means the concentration at half of the fitted maximal effect.

SMILES	PLK1 PBD inh	BAZ2B inh	G9a inh	HP1b chromo inh	JMJD2A Tudor inh	ALOX12 inh
COc1ccccc1CCNC(=O)Cn1c(=O)oc2ccccc21	-12%	79µM*	40µM*	13%	-16%	0%
COc1ccc(S(=O)(=O)Nc2cccc(-c3ccc(N4CCC(C)CC4)nn3)c2)cc1OC	x	-18%	-7%[59 µM]	10%[57 µM]	-18%	2%
O=C(Nc1ccccc1N1CCCC1)c1cccc(S(=O)(=O)N2CCOCC2)c1	1%	-8%	24%[0.501 µM]	30%	-9%	-30%
Cn1c(/N=C/c2c(O)ccc3ccccc23)nc2ccccc21	1.3µM*	56µM*	1.8µM*	u	40µM*	u
COc1ccc(C(=O)N2CCC[C@H]2c2nc(-c3ccccc3)no2)cc1	x	x	x	x	x	39%
CCCCc1cc2c(cc1NC(=O)CN1CCCCC1)OCCO2	-8%	-10%	u	20%	-22%	-10%
Brc1cccc(-c2nnc3sc(CN4CCC5(CC4)OCCO5)cn23)c1	-1%	2%	6%	17%	-18%	10%
O=[N+]([O-])c1nn(-c2ccc(Cl)cc2)n(O)c1=NCc1cccnc1	-3%	u	u	1%	u	u
CCOC(=O)C1C(=O)NC(SC)=C(C#N)C1c1ccccc1F (stereo not drawn)	-16%	3%	15%	5%	-17%	-26%
O=C(NCc1ccco1)C1(c2ccc(Br)cc2)CCCC1	-14%	1%	-39%[59 µM]	8%	-6%	-12%
CC(C)(C)c1cc[n+](-c2[nH]c(=O)sc2/C=N/N=C(\[O-])c2cccnc2)cc1	-9%	3%	u	37%	-16%	1%
Cc1cccc(N2CCN(C(=O)c3ccc4c(c3)NC(=O)C(CSCc3ccc(F)cc3)N4)CC2C)c1 (stereo not drawn)	x	-28%[57.1 µM]	14µM*	x	x	x
CNC(=O)[C@@H]1CN(C(=O)c2ccc(OC)cc2C)C[C@H]1CO	x	x	x	x	x	31%
Cc1cc(/C=N/NC(=O)c2cccc(F)c2)c(C)n1-c1ccccc1	-10%	-32%	-46%	-2%	u	-7%
CNC(=S)N/N=C(\C)c1cccc(C(F)(F)F)c1	-1%	u	-12%[0.0925 µM]	14%	-27%	22µM*
C#CCOCCOCCOCCNc1nc(N2CCN(C(=O)[C@H]([C@@H](C)CC)n3cc([C@@H](N)CC(C)C)nn3)CC2)nc(N2CCN(C(=O)[C@H](Cc3cc4ccccc4[nH]3)n3cc([C@@H](N)C(C)CC)nn3)CC2)n1 (stereo partly drawn)	x	50µM*	2%[12.7 µM]	x	x	x
COc1ccc(-c2oc3cccnc3c2-c2ccc(OC)nc2)cc1	2%	27%	101%	75%	52%	u
Cc1cccc(N2C(=O)CC(N3CCN(Cc4ccc(Cl)cc4)CC3)C2=O)c1 (stereo not drawn)	-3%	-16%	40µM*	44%	-12%	33%
CCOC(=O)c1nc(NCc2ccccc2)sc1C	6.7µM*	u	3.5µM*	u	79µM*	u
C=CCn1c(SCc2ccc(C#N)cc2)nnc1-c1ccccc1	-2%	-1%	1.4µM*	39%	-7%	18%
O=c1[nH]cnc(O)c1C(c1ccc(Br)cc1)c1c(O)nc[nH]c1=O	-5%	-22%	-37%	24%	-13%	-13%
CC(C)NC(=O)CSc1nc(Cc2cccs2)nc2ccccc12	-18%	1%	25µM*	27%	-31%	-15%
Nc1cccc2c(O)cc(S(=O)(=O)O)cc12	13µM*	x	x	10µM*	10µM*	x
COc1ccc(N2CCN(C(=O)CCc3c(C)nc4cc(-c5ccc(OC)cc5OC)nn4c3C)CC2)cc1	x	18µM*	u	4%	-15%	-22%
NC(=O)c1ccc(NC(=O)CNCc2ccccc2Cl)cc1	2%	-1%	-36%	37%	4%	u
SMILES	PLK1 PBD inh	BAZ2B inh	G9a inh	HP1b chromo inh	JMJD2A Tudor inh	ALOX12 inh
O=C(CSc1nnc(-c2ccccc2)n1CC1CCCO1)N1CCCC1 (stereo not drawn)	-4%	-15%	22%	21%	-3%	6%
COc1ccc(C2c3c(ncn(CCN4CCOCC4)c3=N)Oc3ccc4ccccc4c32)cc1OC (stereo not drawn)	-15%	-38%	x	23%	u	8%
Cc1[nH]cnc1C(=O)N/N=C/c1ccc([N+](=O)[O-])s1	-12%	-25%	9%	18%	-19%	-9%
CCn1c2ccccc2c2cc(NC(=O)c3ccc([N+](=O)[O-])cc3)ccc21	-6%	7%	u	7%	-20%	48%
O=C(NCCc1ccc2c(c1)OCCO2)c1cc(S(=O)(=O)N2CCCC2)ccc1Br	0%	x	x	6%	-23%	7%
COc1ccccc1-c1cn2c(n1)CO[C@@H](CNC1CCOCC1)C2	x	x	x	x	x	4%[176 µM]
COc1ccc(C)cc1-n1c(=O)c2ccccc2c2ccccc2c1=O	-17%	u	18µM*	28%	-7%	-4%
COc1cccc(/C=C2\SC(=S)N(NS(=O)(=O)c3ccccc3)C2=O)c1OC	u	-38%	40µM*	0%	u	u
CC(C)(C)c1ccc(/C=N/NC(=S)NC2CCCCC2)cc1	-10%	-36%	-11%[59 µM]	9%	u	28µM*
CC(/C=N/NC(=O)c1cccnc1)=C\c1ccco1	-14%	-2%	-9%[12.7 µM]	12%	-19%	20%
COc1ccc(Nc2nnc(SCc3cn4c(C)cccc4n3)s2)cc1	2%	u	u	4%	-32%	16%
COC(=O)[C@H](CC(C)C)N(Cc1cn(CC2CCCCC2)nn1)S(=O)(=O)c1ccc(F)cc1Br	x	x	x	x	x	10µM*
COc1ccc(NC(=O)CCc2ccccc2)cc1NC(=O)c1ccco1	-5%	0%	17%[59 µM]	22%	-9%	12%
Cc1ccc(C(=O)NC(=S)Nc2ccc3[nH]c(=O)[nH]c3c2)cc1	-6%	7%	50µM*	12%	u	u
CC1=NS(=O)(=O)N(C)C=C1C(=O)OCc1nc(-c2ccsc2)no1	x	x	x	x	x	6%
COc1cccc(OCC(O)CN2CCN(CCN3C(=O)c4cccc5cccc(c45)C3=O)CC2)c1 (stereo not drawn)	-11%	-38%	50µM*	1%	u	u
O=S1(=O)N=C(Oc2cccc(-c3ccccc3)c2)c2ccccc21	x	x	x	x	-13%	x
O=C(C1CC1)n1cc(C(=S)N2CCOCC2)c2ccccc21	-5%	u	3%[2.33 µM]	12%	0%	u
S=C(c1ccc(-c2ccc(Cl)cc2Cl)o1)N1CCCCC1	-21%	22µM*	u	-42%	u	u
CCN(c1ccc(OC)cc1)S(=O)(=O)c1nnc(NC(=O)COc2ccc(C)cc2)s1	-12%	-10%	x	31%	-12%	x
C#Cc1cccc(NCc2c(F)c(F)c(F)c(F)c2F)c1	x	x	x	x	x	-42%
NS(=O)(=O)c1ccc(CCNC(=O)c2ccc[nH]c2=S)cc1	-6%	-18%	1.4µM*	u	2.2µM*	-9%
Cc1cc(C)nc(NC(=S)Nc2ccc(F)cc2F)c1	-13%	-19%	-23%	33%	5%	14%
